Screening results from PubChem.
DAX1 inh-1: NR0B1 (DAX1) inhibition; 340,000 tested, 0.99% active; inhibition, % at 6.75 µM; AID 504766; HEK293 Gal4-DAX1 luciferase reporter, luminescence; P51843;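 active = inhibition above the mean over all tested compounds plus 3 SD, cut at about 4.2% in these data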;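 note: inhibition shows as a rise in luminescence from relieved DAX1 repression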
Target sequence (P51843 207-470 limits assumed): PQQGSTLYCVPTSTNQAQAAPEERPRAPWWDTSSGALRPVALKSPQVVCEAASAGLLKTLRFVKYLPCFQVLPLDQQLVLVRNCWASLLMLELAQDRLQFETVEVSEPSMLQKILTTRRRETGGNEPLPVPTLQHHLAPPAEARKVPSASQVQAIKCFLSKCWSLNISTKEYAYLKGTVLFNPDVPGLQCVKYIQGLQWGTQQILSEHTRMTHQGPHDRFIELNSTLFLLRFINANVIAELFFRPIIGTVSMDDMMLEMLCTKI
hcDAF-12 act: H. contortus DAF-12 activation, primary screen; activation, % at 6.8 µM; HEK293 hcDAF-12 lit1-tk-luc reporter, luminescence; 0% DMSO, 100% Δ7-dafachronic acid; 370,000 tested, 1.4% active;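 active = activation above the mean of all tested compounds plus 3 SD, cut at about 5.5% in these data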
hgDAF-12 ag: agonists of H. glycines DAF-12 nuclear receptor | HEK293 GAL4-hgDAF12 UAS-luciferase reporter, agonist luminescence; normalized to butyrate control | 370,000 tested, 1.8% active | activation, % at 6.8 µM;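 active = activation above a cutoff set at the mean of all screened compounds plus 3 SD, cut at about 10% in these data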
ssDAF12 agonist: activates DAF-12 receptor from parasite S. stercoralis; HEK293 ssDAF-12/GRIP1 lit1-tk-luc reporter, luminescence; % of 3 µM dafachronic acid response; activation, % at 6.8 µM; 370,000 tested, 1% active; AID 652126;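 active = activation above the mean over all tested compounds plus 3 SD, cut at about 0.9% in these data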
DAX1 inh-2: blocks DAX1 repression of SF-1 activated StAR promoter | inhibition, % at 6.8 µM | 370,000 tested, 1.1% active | HEK293T StAR-luciferase reporter, SF-1/DAX-1 repression relief;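 active = inhibition above the mean over all tested compounds plus 3 SD, cut at about 3.6% in these data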;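 note: higher inhibition means more luminescence from relief of DAX-1 repression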
LXR ag: counter-screen for hcDAF-12 agonists: agonists of human LXR-beta | shares compounds with hcDAF-12 act | HEK293 Gal4-LXR tk-luc reporter, luminescence, 24 h; normalized: DMSO 0%, positive control 100% | activation, % at 6.8 µM | 3,400 tested, under 10 active | AID 743027;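 active = mean percent activation of the reporter above a cutoff set as the average over tested compounds plus their standard deviation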
Target sequence (P55055 whole entry, looked up, the tested form may be a part): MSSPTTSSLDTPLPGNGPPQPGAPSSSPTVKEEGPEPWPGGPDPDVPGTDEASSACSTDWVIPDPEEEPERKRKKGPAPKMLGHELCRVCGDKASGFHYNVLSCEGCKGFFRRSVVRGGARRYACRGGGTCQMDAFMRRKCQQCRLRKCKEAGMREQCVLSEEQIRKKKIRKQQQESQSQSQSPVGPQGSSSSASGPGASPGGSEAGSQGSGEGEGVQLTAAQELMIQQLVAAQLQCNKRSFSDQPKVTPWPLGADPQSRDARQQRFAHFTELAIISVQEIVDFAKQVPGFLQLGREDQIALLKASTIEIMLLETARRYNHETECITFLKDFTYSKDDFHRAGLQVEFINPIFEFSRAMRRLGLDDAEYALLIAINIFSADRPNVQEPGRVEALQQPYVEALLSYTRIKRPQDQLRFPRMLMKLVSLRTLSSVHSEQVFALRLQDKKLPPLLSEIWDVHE
hcDAF12 conf: hcDAF-12 agonism, confirmation assay | shares compounds with hcDAF-12 act | HEK293 hcDAF-12 lit1-tk-luc reporter, luminescence; % of Δ7-dafachronic acid response | activation, % at 6.8 µM | 3,400 tested, 61% active | AID 743032;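 active = mean activation across triplicate tests above the threshold derived from the earlier primary screen, cut at about 5.5% in these data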
hgDAF12 conf: confirmation of H. glycines DAF-12 agonists | shares compounds with hgDAF-12 ag | HEK293 GAL4-hgDAF12 luciferase reporter, agonist mode; percent of butyrate response | activation, % at 6.8 µM | 3,300 tested, 80% active;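 active = mean activation over triplicate wells above the hit cutoff derived from the earlier primary screen, cut at about 11% in these data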
LXRb DAF12 ctr: LXR-beta agonism as DAF-12 counter-screen. shares compounds with hgDAF-12 ag. activation, % at 6.8 µM. HEK293 Gal4-LXR luciferase reporter, 24 h. 3,300 tested, under 10 active;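 active = mean activation of the triplicate above a set limit carried over from the primary screen, none filed active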
Of the large screens only hits and unclear results are named; the others gave an inactive call (follow-up assays come after a bar, where shown). Hits are enriched below; roughly 4.1% of the tested compounds scored in any of these assays.

Cc1ccc(S(=O)(=O)/N=C(/NC(=S)Nc2ccccc2)c2ccccc2)cc1	hcDAF-12 act 14.2, hgDAF-12 ag 28.0, ssDAF12 agonist 2.6 | LXR ag inactive | hcDAF12 conf inactive | hgDAF12 conf 20.2 | LXRb DAF12 ctr inactive
CCN1Cc2nnn(Cc3ccccc3)c2-c2ccccc2S1(=O)=O	none (no result: DAX1 inh-1)
COc1ccc(S[C@]2(C(=O)N3CCN(c4ncccn4)CC3)CC(=O)N(c3ccsc3)[C@@H]2c2ccc(OC)cc2)cc1	none (no result: DAX1 inh-1)
CCC1=Nc2ccccc2NC2=C1C(=O)CCC2	hcDAF-12 act 15, hgDAF-12 ag 14, ssDAF12 agonist 2.6 | LXR ag inactive | hcDAF12 conf 7.9 | hgDAF12 conf inactive | LXRb DAF12 ctr inactive
C[C@@H]1CN([C@H](C)CO)C(=O)CCCn2cc(nn2)CO[C@H]1CN(C)S(=O)(=O)c1cn(C)cn1	none (no result: DAX1 inh-1)
COc1ccc(C2CC(c3ccc(Cl)cc3)=NN2c2ccc(S(N)(=O)=O)cc2)cc1 (centres undefined)	none
c1ccc(-c2csc(Nc3cccnc3)n2)cc1	hcDAF-12 act 8.1, hgDAF-12 ag 20.6, ssDAF12 agonist 1.5 | LXR ag inactive | hcDAF12 conf 7.9 | hgDAF12 conf 14.2 | LXRb DAF12 ctr inactive
O=C(Nc1ncccc1O)c1ccc(Oc2ccccc2)cc1	hcDAF-12 act 6.8, hgDAF-12 ag 19.2, DAX1 inh-2 3.8 | LXR ag inactive | hcDAF12 conf 5.8 | hgDAF12 conf 26.1 | LXRb DAF12 ctr inactive
O=C(Nc1nc2ccccc2[nH]1)c1cccc(F)c1	hcDAF-12 act 13.2, hgDAF-12 ag 16.9, ssDAF12 agonist 2.3 | LXR ag inactive | hcDAF12 conf 12.2 | hgDAF12 conf 17.5 | LXRb DAF12 ctr inactive
Fc1ccc(-c2nc3ccc(Cl)cn3c2Cc2ccccc2)cc1	none
Fc1ccc(-n2nnc(-c3cccnc3Cl)n2)cc1	DAX1 inh-1 4.4, hcDAF-12 act 7.2, hgDAF-12 ag 16.8 | LXR ag inactive | hcDAF12 conf inactive | hgDAF12 conf 17.3 | LXRb DAF12 ctr inactive
Cc1cccc(NC(=O)c2cccnc2)c1C	none
CCCC1CCC2(CC1)CCC2OC(=S)Nc1cccc(C(F)(F)F)c1 (centres undefined)	none (no result: DAX1 inh-1, DAX1 inh-2)
CCN(CC)C(=S)Nc1ccc([N+](=O)[O-])cc1	none
CCc1nnc(NC(=O)CSc2ccc(-c3nc4ccc(C)cc4[nH]3)cn2)s1	hcDAF-12 act 7.3, hgDAF-12 ag 16.9, DAX1 inh-2 4.4 | LXR ag inactive | hcDAF12 conf 7.8 | hgDAF12 conf 17.7 | LXRb DAF12 ctr inactive
COCc1nnc(NS(=O)(=O)c2ccccc2)s1	none
O=C(O)C1C2CCC(C2)C1C(=O)Nc1nc2ccccc2s1 (centres undefined)	none
CCOC(=O)[C@]12CCCC3=C1N(CCC3)C(=O)[C@@H](CC(=O)NCC1CCCCC1)C2	none (no result: DAX1 inh-1)
CC(NC(=O)c1ccc(Br)o1)C1CCCO1 (centres undefined)	none
O=C(NC(=S)Nc1ccccc1)c1ccc(Br)o1	hcDAF-12 act 7.9, hgDAF-12 ag 17.1 | LXR ag inactive | hcDAF12 conf 7.6 | hgDAF12 conf 13.3 | LXRb DAF12 ctr inactive
O=[N+]([O-])c1ccc(NN=Cc2cccc(O)c2)nc1	DAX1 inh-1 5.6, hcDAF-12 act 10, hgDAF-12 ag 18 | LXR ag inactive | hcDAF12 conf inactive | hgDAF12 conf 21 | LXRb DAF12 ctr inactive
COc1ccc(/C(=N/Nc2ncnc3ccccc23)C(=O)O)cc1	hcDAF-12 act 11.2, hgDAF-12 ag 15.8, ssDAF12 agonist 1.8 | LXR ag inactive | hcDAF12 conf 7.5 | hgDAF12 conf 15.6 | LXRb DAF12 ctr inactive
Cc1ccc(NC(=O)Nc2ccc3c(c2)[C@]2(CC(=O)N(CC(C)C)C2c2ccccc2)C(=O)N3C)cc1Cl (some centres undefined)	none (no result: DAX1 inh-1)
CC(C)C[C@@H]1COc2cccc(N3CCSCC3)c2S(=O)(=O)N1C	none (no result: DAX1 inh-1)
CCc1sc(C(=O)Nc2nc(C)cs2)cc1C	hcDAF-12 act 9.2, hgDAF-12 ag 15.2 | LXR ag inactive | hcDAF12 conf 6.1 | hgDAF12 conf 17.0 | LXRb DAF12 ctr inactive
O=C(/C=C/c1ccc(Br)cc1)NC1CCCCCC1	none
COc1ccc(-c2cc3ccc(OC)cc3cn2)cc1	hcDAF-12 act 9.9, hgDAF-12 ag 20.8, ssDAF12 agonist 1.1, DAX1 inh-2 4.2 | LXR ag inactive | hcDAF12 conf 11.7 | hgDAF12 conf 17.6 | LXRb DAF12 ctr inactive
Nn1nnc2ccccc21	none
COc1ccc2cc(-c3ccccc3F)ncc2c1	hcDAF-12 act 10.9, hgDAF-12 ag 16.2, ssDAF12 agonist 1.1 | LXR ag inactive | hcDAF12 conf 11.4 | hgDAF12 conf 23.5 | LXRb DAF12 ctr inactive
CC(=C/c1ccccc1)/C=N/NC(=O)c1cccs1	hcDAF-12 act 7.8, hgDAF-12 ag 19.5 (no result: DAX1 inh-1) | LXR ag inactive | hcDAF12 conf 8.2 | hgDAF12 conf 14.9 | LXRb DAF12 ctr inactive
Cn1c(N/N=C/c2cc3ccccc3nc2Cl)nc2ccccc21	hcDAF-12 act 12, hgDAF-12 ag 15, ssDAF12 agonist 1.4 | LXR ag inactive | hcDAF12 conf 11 | hgDAF12 conf 17 | LXRb DAF12 ctr inactive
Cc1ccc(-c2nc3ccccc3nc2NN)cc1	DAX1 inh-1 5.1, hcDAF-12 act 11.7, hgDAF-12 ag 17.9, ssDAF12 agonist 2.2 | LXR ag inactive | hcDAF12 conf 11.3 | hgDAF12 conf 19.9 | LXRb DAF12 ctr inactive
CC(C)[C@@H](CO)N(Cc1cn(Cc2ccccc2)nn1)S(=O)(=O)c1ccccc1Br	none (no result: DAX1 inh-1)
O=C(CCCCCN1C(=O)C2C3C=CC(C3)C2C1=O)N1CCN(c2ncccn2)CC1 (centres undefined)	none (no result: DAX1 inh-1)
C(=C\n1nnc2ccccc21)/c1ccccn1	hcDAF-12 act 8.4, hgDAF-12 ag 19, ssDAF12 agonist 1.2 | LXR ag inactive | hcDAF12 conf 7.5 | hgDAF12 conf 24 | LXRb DAF12 ctr inactive
O=C(O)c1cccc(-c2nnn(Cc3ccccc3Cl)n2)c1	hcDAF-12 act 6.7, hgDAF-12 ag 13, ssDAF12 agonist 2.0, DAX1 inh-2 4.4 | LXR ag inactive | hcDAF12 conf 8.5 | hgDAF12 conf 22 | LXRb DAF12 ctr inactive
O=C(CN(CCc1ccccc1)S(=O)(=O)c1cccs1)N1CCOCC1	none (no result: DAX1 inh-1)
O=C(COc1ccc2ccccc2c1)Nc1nccs1	hcDAF-12 act 6.7, hgDAF-12 ag 19.1, DAX1 inh-2 3.6 | LXR ag inactive | hcDAF12 conf 7.2 | hgDAF12 conf 18.1 | LXRb DAF12 ctr inactive
O=C(NCc1ccc(F)c(F)c1)C1CCC(CNS(=O)(=O)c2cccc3cccnc23)CC1 (centres undefined)	none (no result: DAX1 inh-1)
